PubChem BioAssay
Values without a mark were called inactive.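 The calls were made as follows: active = inhibition at or above 50% relative to wild type and mutant plate controls; inactive = inhibition below 50%.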

experiment: loss of swimming-algae plug formation – whole organism, Chlamydomonas reinhardtii, WT vs cilia-less mutant, absorbance, 96-well, primary screen (AID 463189); conditions: Chlamydomonas reinhardtii gravitaxis, OD600 absorbance, 2 days; at 10 µM; hits give high values;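 also: 0% = wild type cc124 cells in DMSO and 100% = ciliumless bld1 mutant cells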

**Q.** For `OC[C@H]1O[C@@H](n2cnc3cncnc32)[C@H](O)[C@@H]1O`, which inhibition is on record?
**A.** The inhibition was 6.38%.

**Q.** Which inhibition does the source give for `CC(C)(C(=O)O)c1ccc(C(O)CCCN2CCC(C(O)(c3ccccc3)c3ccccc3)CC2)cc1` (stereo not drawn) here?
**A.** The inhibition was -1.29%.

**Q.** With `CCNC(=O)C1OC(n2cnc3c(NCc4ccccc4)ncnc32)C(O)C1O` (stereo not drawn) as the molecule, how does the inhibition read?
**A.** The inhibition was -0.03%.

**Q.** For `O=C(O)Cc1ccc(O)c(O)c1`, which inhibition is on record?
**A.** The inhibition was 5.56%.

**Q.** Which inhibition does the source give for `Cn1c(=O)c2[nH]c(C3CCCC3)nc2n(C)c1=O` here?
**A.** Its inhibition is -2.05%.

**Q.** For `COC(=O)[C@H]1[C@H]2C[C@H]3c4[nH]c5ccccc5c4CCN3C[C@H]2CC[C@@H]1O`, which inhibition is on record?
**A.** The inhibition was 6.15%.

**Q.** For `C=CCN1CCc2c(cc(O)c(O)c2Br)[C@@H](c2ccccc2)C1`, which inhibition is on record?
**A.** The inhibition was 0.67%.

**Q.** Which inhibition does the source give for `C=Cc1c(C)c2cc3[nH]c(cc4nc(cc5nc(cc1[nH]2)C(C)=C5CCC(=O)O)C(CCC(=O)O)=C4C)c(C)c3C=C` here?
**A.** The inhibition was 9.54%.

**Q.** For `C[C@@H]1C(=O)NC2=Nc3cccc(Cl)c3CN21`, which inhibition is on record?
**A.** The inhibition was 1.72%.

**Q.** With `Oc1ccc(C2CNCc3sccc32)cc1O` (stereo not drawn) as the molecule, how does the inhibition read?
**A.** The inhibition was 10.1%.

**Q.** Which inhibition does the source give for `C=CCn1c(=O)c2c(nc(-c3ccc(S(=O)(=O)O)cc3)n2C)n(C)c1=O` here?
**A.** The inhibition was 4.78%.

**Q.** With `CCCC(=O)NCCc1c2n(c3ccc(OC)cc13)CCCc1ccccc1-2` as the molecule, how does the inhibition read?
**A.** The inhibition was 5.19%.

**Q.** Which inhibition does the source give for `OC(CN1CCN(c2cccc(Cl)c2)CC1)C(c1ccccc1)c1ccccc1` (stereo not drawn) here?
**A.** Its inhibition is 4.93%.

**Q.** With `COCC(=O)O[C@]1(CCN(C)CCCc2nc3ccccc3[nH]2)CCc2cc(F)ccc2[C@@H]1C(C)C` as the molecule, how does the inhibition read?
**A.** The inhibition was 11.6%.

**Q.** For `O=C1c2c(O)ccc(O)c2C(=O)c2c(NCCNCCO)ccc(NCCNCCO)c21`, which inhibition is on record?
**A.** The inhibition was 28.8%.

**Q.** With `Cc1cccc(C)c1NC(=O)C[N+](C)(C)C` as the molecule, how does the inhibition read?
**A.** The inhibition was 7.92%.

**Q.** Which inhibition does the source give for `CC(N)=NCc1cccc(CN)c1` here?
**A.** The inhibition was 7.48%.

**Q.** With `CCC1(O)CC2CN(CCc3c([nH]c4ccccc34)[C@@](C(=O)OC)(c3cc4c(cc3OC)N(C=O)C3[C@]45CCN4CC=C[C@@](CC)([C@@H](OC(C)=O)[C@]3(O)C(=O)OC)[C@H]45)C2)C1` (stereo partly drawn) as the molecule, how does the inhibition read?
**A.** Its inhibition is 1.07%.

**Q.** Which inhibition does the source give for `CCCCCC[C@@H]([C@@H](C)O)n1cnc2c(N)ncnc21` here?
**A.** Its inhibition is -0.492%.

**Q.** For `CSc1ccc2c(c1)C(N1CCN(C)CC1)Cc1ccccc1S2` (stereo not drawn), which inhibition is on record?
**A.** The inhibition was 0.427%.

**Q.** For `N[C@H](CCC(=O)NCS(=O)(=O)O)C(=O)O`, which inhibition is on record?
**A.** The inhibition was 4.82%.

**Q.** Which inhibition does the source give for `NC1(C(=O)O)CC1` here?
**A.** The inhibition was 5.31%.

**Q.** For `CC(N)=O`, which inhibition is on record?
**A.** Its inhibition is 0.285%.
